# Results taken from the supplement of paper PMC6555819.
# Tests used:
# Experiment in all cases: PBM binding z-score (relative to random genomic background probes); higher = stronger binding; sequences stand for … in GC…GCGATTGACAGCGTAGAATGAAGG
# [1] = test system: RARb homodimer (NR concentration 270 nM)
# Summary of the method: (§1)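 Random background probes are the reference for binding z-scores. These scores derive from regression-normalized fluorescence on custom Agilent 4×180K protein-binding microarrays incubated 1 h with ligand-free nuclear receptor dimers. Binding was detected with antibodies against each partner (one per run).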
# [2] = test system: RARg:RXRa (NR concentration 270 nM, RXRa partner concentration 90 nM)
# Summary of the method: as §1
# [3] = test system: RARg homodimer (NR concentration 270 nM)
# Summary of the method: as §1
# [4] = test system: RXRa DBDmut IVT, anti-RXR (DBD mutation: RXRa K156A/R161A, NR concentration 90 nM)
# Summary of the method: as §1
# [5] = test system: RXRa homodimer (NR concentration 180 nM)
# Summary of the method: as §1
# [6] = test system: THRa:RXRa (NR concentration 90 nM, RXRa partner concentration 90 nM)
# Summary of the method: as §1
# [7] = test system: THRa homodimer (NR concentration 90 nM)
# Summary of the method: as §1
# [8] = test system: VDR:RXRa (NR concentration 270 nM, RXRa partner concentration 90 nM)
# Summary of the method: as §1
# [9] = test system: VDR homodimer (NR concentration 270 nM)
# Summary of the method: as §1
Sequence,PBM binding z-score [1],PBM binding z-score [2],PBM binding z-score [3],PBM binding z-score [4],PBM binding z-score [5],PBM binding z-score [6],PBM binding z-score [7],PBM binding z-score [8],PBM binding z-score [9]
CGAACTACGTCACCAGGACAGTGAAGAGGTTGGA,0.196,0.119,0.277,-0.206,0.256,1.27,0.657,-0.211,0.0213
CCAGACAGGTGAAAGGTAACTCACTCTGGTACGC,0.88,1.34,0.948,0.0725,2.37,1.03,-0.0395,0.767,-0.0544
CGAACTAGGTCAAAGCACAGTGAAAGGCGACGTA,2.34,3.89,4.07,1.58,2.66,2.37,0.0185,1.2,0.261
CAAACTAGGTCAAAGGACAGTGAAAGGCGACGTA,2.87,3.97,4.47,1.68,2.86,2.78,0.733,1.53,0.509
TCATATAGGTTAAGGTGAAAGTCGAACGATATGA,1.66,2.3,2.08,0.797,2.45,3.33,2.71,0.985,0.253
CGAACTAGGTCAAAGGACAGAGAAAGGCGACGTA,2.7,4.29,4.46,1.73,3.38,2.44,0.0564,1.54,0.391
CCTACTGGGCCATTCAGAGGTCACTGATCATATG,4.51,4.5,3.57,0.354,3.71,3.48,1.72,3.58,1.85
GGAACGGGGGCATTCGAGTTGATAGCATGGCGAT,1.62,2.68,2.39,3.78,2.47,4.15,1.09,5.52,4.57
CTATGTAGGTTAAGGGGGTCAGTCAGTTTGAAAG,3.63,4.2,3.72,1.75,4.08,3.17,1.89,6.49,3.99
ATATGTAGGTGAGGGTCATTCAGAAAGTAGGGAA,3.13,3.24,3.06,1.67,3.67,2.56,1.31,3.42,2.76
CCTTACAGGTCACGAGGTTATAGCACGACGAGCG,4.51,6.3,6.12,2.77,6.64,3.98,1.85,5.04,2.48
CCGAGTAGGTTAAGAGGGGGCATTCAGTGCGAAT,2.25,2.76,2.49,2.04,1.76,3.73,0.843,5.44,4.02
CTATGTTGGTTAAGGGGGTCATTCAGTTTGAAAG,3.86,4.63,3.46,2.63,5.18,3.75,3.17,6.64,6.63
CGAACTAGGTCAAAGGACAGTAAAAGGCGACGTA,2.85,4.05,4.79,1.33,3.25,2.75,0.556,1.55,0.392
TCGAGTAGGTTACGGGGGCATTCGGGGATGAAGA,2.34,3.52,2.38,1.85,2.92,4.01,1.63,4.16,3.83
CATCCAAGGTCAAAGGTCAGTGAAGAGATGACGG,5.65,8.8,7.95,4.08,10.2,4.93,2.74,6.71,4.15
TCGAGTTGGTTACGGGGGCATTCAGGGATGAAGA,1.6,2.49,1.71,2.61,1.89,3.74,1.87,3.63,4.57
GGAACGAGGGCAAAGGTGATAGCATCTGTCGACG,1.66,3.02,1.95,2.07,3.31,1.85,-0.159,1.92,1.02
CCGAGTAGGTTACGACGGGGCATTCAGTGCGAAT,0.791,0.882,0.746,-0.202,0.769,2,-0.61,1.49,0.32
CTATGTAGGTTTAGGGGGTCATTCAGTTTGAAAG,3.42,4.23,3.14,2.35,4.8,3.52,1.9,6.29,5.35
ATACCAAGGTTATCGTGAGGTCGTTGATACTAAC,2.36,4.49,2,2.26,3.2,4.2,2.91,4.98,3.67
CGAACTAGGTCACTAGGACAGTGAAGAGGTTGGA,3.02,3.58,4.16,1.22,2.07,2.71,0.967,1.18,0.00359
CGAACTAGGTCAGAACAGGACAGTTAAGGATGAT,2.09,2.45,3.49,0.671,1.3,3.48,0.637,1.02,0.142
TCGAGTAGGTTACGGGGGCATCCAGGGATGAAGA,2.2,3.36,2.37,1.27,2.88,3.66,1.12,3.51,2.47
TTACCAAGGTGAAGGTCGTGGATCCCTCTGTAGA,2.22,1.86,1.49,0.01,2.63,2.79,1.11,1.28,0.222
TAGCCTAGGTCATTCAGGGGCTAGTATAGAAAGC,2.84,4.98,4.16,1.94,2.89,3.74,0.0111,2.8,0.805

Sequence,PBM binding z-score [1],PBM binding z-score [2],PBM binding z-score [3],PBM binding z-score [4],PBM binding z-score [5],PBM binding z-score [6],PBM binding z-score [7],PBM binding z-score [8],PBM binding z-score [9]
CCGAGTAGGTTACGAGGGGGCATGCAGTGCGAAT,2.07,3.17,2.67,1.12,2.12,3.73,0.433,4.63,2.6
CGAACTAGGTCAATGGACAGTGAAAGGCGACGTA,2.45,3.17,4.17,1.14,2.14,1.93,-0.00999,0.802,0.0508
CGAACTAGGTCACCAGCACAGTGAAGAGGTTGGA,3.37,4.43,5.44,1.35,3.29,3.1,1.29,1.89,0.496
CCTTACGGGTCACTGACAGCTTATAGCATTTGGA,2.97,4.67,4.43,2.04,4.76,2.32,0.275,3.11,0.89
CGTCAAAGTTCATGGTAACGTAACAGAAAGCAGC,4.04,5.3,5.92,4.79,4.53,1.98,-0.212,4.33,4.64
CGAACTAGGTCAGAACAGTACAGTGAAGGATGAT,1.96,2.46,3.33,0.94,1.27,1.83,0.222,0.879,0.229
ATCGAAAGGTCGTCGAGGTGAGTATACACCGTTT,3.07,4.59,4.35,1.72,5.2,3.83,0.955,5.7,2.41
CGAACTAGGTCCAAGGACAGTGAAAGGCGACGTA,0.38,0.00598,0.386,0.946,0.00981,1.39,0.672,-0.332,-0.041
CTATGTAGGTTAAGGGGCTCATTCAGTTTGAAAG,0.464,0.537,0.331,0.357,0.409,0.521,0.0604,0.993,0.323
TAGCCTAGGCCATGGGCCAGTATACCACGCGAAC,-0.0202,-0.148,0.285,-1.69,-0.256,-0.253,-0.645,-0.852,-0.837
CCTAGTAGGTTACGAGGGGGCATTCAGTGCGAAT,2.39,3.44,2.96,1.47,2.43,3.91,0.978,5.12,3.98
CGAACTAGGTCAAAGGACAGTGATAGGCGACGTA,3.06,3.97,4.98,1.56,3.26,2.56,0.594,1.45,0.324
CGTCCAAGGTCAATTCTAGGTCAGTGAAAGCATT,5.03,7.43,6.42,3.52,4.75,4.64,3.17,4.61,2.76
CCGTGTAGGTTACGAGGGGGCATTCAGTGCGAAT,2.58,3.76,3.23,1.74,2.46,4.03,1.23,5.7,3.94
TCATATAGGTGAAAGGTGAAAGTCGGTGTGGTAA,2.31,3.45,1.46,2,4.53,2.15,0.384,2.12,0.0995
ATATGTAGGTTAGGGTCGTTCAGAAAGTAGGGAA,2.05,1.69,1.16,1.52,2.44,2.85,1.95,2.57,2.55
CAAACTAGGTCAAGGTCAAATTCGGTTTGTGCCA,5.19,6.03,6.67,3.1,6.24,4.38,3.92,5.06,4.1
CGTCAAAGTTAAAGGTAACGTAACAGAAAGCAGC,0.442,0.799,0.833,0.0376,0.816,0.694,-0.0792,0.291,-0.165
CGATCTAGGTCAAAGGACAGTGAAAGGCGACGTA,2.74,3.63,4.58,1.7,2.76,2.62,0.472,1.15,0.297
AATACAGGGTCACTAGGCCCGAGTAGGTACGAAT,2.85,5.05,4.72,2.31,5.31,3.09,0.859,3.96,2.26
CTATGGAGGTTAAGGGGGTCATTCAGTTTGAAAG,4.08,5.71,4.46,3.59,6.48,4.04,2.95,8.03,6.81
AGAGTGAGGTTACCAAAGATCAGGGAAACGCTTG,1.61,2.25,1.78,0.473,2.81,2.84,1.16,1.64,0.671
ATATGTATGTTAGGGTCATTCAGAAAGTAGGGAA,3.03,3.74,2.71,2.73,4.9,4.06,3.17,4.38,3.27
ATATGTAGGTTAAGGGTCATGCAGGTTGGTTCGC,3.89,5.07,3.84,1.76,6.52,3.5,1.93,–,3.81
ATGTGTAGGTTAGGGTCATTCAGAAAGTAGGGAA,3.9,4.4,3.74,2.52,5.52,4.17,3.9,4.65,4.18
AGTCAGAGTTCATCTAGGTAACGTAAGATATGCT,3.28,4.7,4.79,4.9,4.73,3.14,0.225,5.48,7.13
